Screening results from PubChem BioAssay.
Most compounds without a hit are left out; they make up all but 0.51% or so of the library.
phage Ecoli inh: E. coli growth loss with phage present; 360,000 tested, 0.26% active; growth absorbance; inhibition, % at 11.9 µM; in the data active = inhibition above about 11%
E coli growth-1: counter-screen for AddAB inhibitors: E. coli growth inhibition | E. coli V3065 growth, OD600 absorbance, 18 h | inhibition, % at 11.9 µM | 330,000 tested, 0.27% active;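 active = inhibition above the campaign's mean inhibition across all tested compounds plus 3 SD, cut at about 9.9% in these data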;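 also: uninfected addAB+ strain grown without phage in ampicillin broth; 0% = DMSO wells and 100% = ciprofloxacin 0.95 µg/ml wells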
Tat export inh: inhibitors of E. coli Tat protein transport. E. coli MC4100 TorA-mCherry Tat export, fluorescence. AID 488895. 340,000 tested, 0.036% active. inhibition, % at 10 µM;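 active = mean replicate inhibition at least 50% and at least half of replicates individually reaching 50%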;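 also: exported cargo escapes ClpAP degradation while cytoplasmic cargo is degraded and loses fluorescence; 0% = median of neutral control wells and 100% = median of NaSCN control wells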
E coli growth-2: inhibitors of Escherichia coli growth; OD600, 23 h; hits give low values; OD600 absorbance (no concentration beside the values); 330,000 tested, 0.21% active;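 active = OD600 absorbance below the run mean of sample wells minus 3.6 SD, in any replicate, cut at about 0.56 in these data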
AddAB inh: less growth of phage-infected E. coli with AddAB; E. coli expressing H. pylori AddAB, absorbance growth; inhibition, % at 11.9 µM; 330,000 tested, 0.29% active; AID 435030; in the data active = inhibition above about 12%;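 also: 0% = vehicle wells of infected cells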
* marks the source's active call; other numbers are inactive results; ! = repeats disagree.

What do the screens show for `COc1cc(C=CC(=O)Nc2nc3ccc(S(=O)(=O)N(C)C)cc3s2)cc(OC)c1OC`?
E coli growth-2: 0.7

What do the screens show for `O=C(COc1cccc2cccnc12)Nc1nccs1`?
phage Ecoli inh: 0; E coli growth-1: -3; Tat export inh: -5; E coli growth-2: 0.63; AddAB inh: -1

What do the screens show for `COc1ccc(Cl)cc1NS(=O)(=O)c1c(C)nc2sccn2c1=O`?
phage Ecoli inh: 3; E coli growth-1: -1; Tat export inh: 4; E coli growth-2: 0.75; AddAB inh: 3

Results for O=C(COc1c(Br)cc(Br)c2cccnc12)N1CCc2ccccc2C1 ?
E coli growth-1: -9; Tat export inh: 3; E coli growth-2: 0.44*; AddAB inh: -3

Results for CN(C)c1ccc(/C=N\NC(=S)SCN2C(=O)C3CCC(C)(C2=O)C3(C)C)cc1 (stereo not given) ?
phage Ecoli inh: 4; E coli growth-1: 15*; Tat export inh: 1; AddAB inh: 7

How did O=C(CN(Cc1ccccc1Cl)C(=O)CNS(=O)(=O)c1ccc(F)cc1)NCC1CCCO1 (stereo not given) do in these assays?
phage Ecoli inh: 1; E coli growth-1: 1; Tat export inh: 53*; E coli growth-2: 0.66; AddAB inh: -1

What do the screens show for `CNc1nc(NCc2ccccc2)c2ccccc2n1`?
phage Ecoli inh: 4; E coli growth-1: 0; Tat export inh: -7; E coli growth-2: 0.48*; AddAB inh: 2

Results for COc1cc(C=NN(C)C)cc(Br)c1O ?
E coli growth-2: 0.66

Results for CCn1cc(C(=O)O)c(=O)c2cnc(N3CCN(C(=S)NC(=O)c4ccc(Br)cc4)CC3)nc21 ?
E coli growth-1: 1; E coli growth-2: 0.46*; AddAB inh: 3

What do the screens show for `CCn1cc(C(=O)O)c(=O)c2cc(F)c(NN=Cc3ccccc3)cc21`?
E coli growth-2: 0.66

What do the screens show for `CC(=O)NC(CC(=O)N(C)Cc1c(F)cccc1Cl)c1ccccc1` (stereo not given)?
phage Ecoli inh: 1; E coli growth-1: 3; Tat export inh: 5; E coli growth-2: 0.69; AddAB inh: 2

Results for Fc1ccc(NC(=S)Nc2ccc(F)c(Cl)c2)cc1Cl ?
E coli growth-1: 0; Tat export inh: -9; E coli growth-2: 0.49*; AddAB inh: 2

How did Cc1cc2oc(=O)cc(CN(C)Cc3cccc(F)c3)c2cc1Cl do in these assays?
phage Ecoli inh: 0; E coli growth-1: 2; Tat export inh: 15; E coli growth-2: 0.67; AddAB inh: -1

Results for CCOc1ccc(NC(=O)Cn2cc(C(C)=O)c3ccccc32)cc1 ?
phage Ecoli inh: 3; E coli growth-1: -2; Tat export inh: -6; E coli growth-2: 0.73; AddAB inh: 1

What do the screens show for `Nc1nc(Nc2cccc(F)c2)nc2ccccc12`?
phage Ecoli inh: 6; E coli growth-1: 1; Tat export inh: 7; E coli growth-2: 0.47*; AddAB inh: 2

Results for O=C(Nc1ccc([N+](=O)[O-])cc1)c1cccc(S(=O)(=O)Nc2cccnc2)c1 ?
phage Ecoli inh: 3; E coli growth-1: -1; Tat export inh: -7; AddAB inh: 1

Results for COc1c(N2CC3CCCNC3C2)c(F)cc2c(=O)c(C(=O)O)cn(C3CC3)c12 (stereo not given) ?
E coli growth-2: 0.058*

What do the screens show for `Cc1cc(C(F)F)nn1CC(=O)NC1C(=O)N2C(C(=O)O)=C(CSc3nnnn3C)CSC12` (stereo not given)?
phage Ecoli inh: 3; E coli growth-1: 4; Tat export inh: -8; E coli growth-2: 0.19*; AddAB inh: 5

What do the screens show for `Cc1cccnc1Nc1nc(-c2ccccn2)cs1`?
phage Ecoli inh: 3; E coli growth-1: 2; Tat export inh: -3; E coli growth-2: 0.5*; AddAB inh: 3

How did O=C1c2ccccc2NC(c2ccc(-c3ccccc3F)o2)N1O (stereo not given) do in these assays?
phage Ecoli inh: 9; E coli growth-1: 12*; Tat export inh: -9; E coli growth-2: 0.65; AddAB inh: 10

How did Cc1nnc(SCC2=C(C(=O)O)N3C(=O)C(NC(=O)Cn4ncc(Cl)c4C)C3SC2)s1 (stereo not given) do in these assays?
phage Ecoli inh: 4; E coli growth-1: 1; Tat export inh: 7; E coli growth-2: 0.44*; AddAB inh: -1

How did CCn1cc(C(=O)NCc2ccccc2)c(=O)c2cc(F)c(N3CCN(C(=O)c4ccco4)CC3)cc21 do in these assays?
phage Ecoli inh: 1; E coli growth-1: 6; Tat export inh: 0; E coli growth-2: 0.56; AddAB inh: 8

Results for COc1ccc(NC(=O)NNC(=O)c2cc3ccccc3cc2O)cc1 ?
phage Ecoli inh: 9; E coli growth-1: 10*; Tat export inh: -6; E coli growth-2: 0.68; AddAB inh: 12

Results for CC(=NNC(=O)Cc1cccc2ccccc12)c1cccs1 ?
E coli growth-2: 0.72

What do the screens show for `CCn1cc(C(=O)O)c(=O)c2cnc(N3CCN(C(=S)NC(=O)c4ccc(Cl)cc4)CC3)nc21`?
E coli growth-1: 4; E coli growth-2: 0.43*; AddAB inh: 4

How did COc1cc(C(=O)N=c2sccn2C)c([N+](=O)[O-])cc1OC do in these assays?
phage Ecoli inh: 3; Tat export inh: -3; E coli growth-2: 0.68

What do the screens show for `O=c1[nH]c(=O)n(C2OC(CO)C(O)C(O)C2O)cc1F` (stereo not given)?
phage Ecoli inh: 4

Results for CC[C@H]1OC(=O)C[C@@H](O)[C@H](C)[C@@H](O[C@@H]2O[C@H](C)C[C@H](N(C)C)[C@H]2O)[C@@H](CC=O)C[C@@H](C)C(=O)C=C[C@]2(C)O[C@H]2[C@@H]1C ?
E coli growth-1: 100*; AddAB inh: 99*

How did CN(C)C=Nc1sccc1C(N)=O do in these assays?
E coli growth-2: 0.68

What do the screens show for `COc1ccc2c(c1OC)C(=O)OC2C1c2c(cc3c(c2OC)OCO3)CCN1C` (stereo not given)?
phage Ecoli inh: 3; E coli growth-1: -3; Tat export inh: 8; E coli growth-2: 0.69; AddAB inh: -4

Results for CCOc1ccccc1C=NNC(=O)c1cccc(S(=O)(=O)N2CCOCC2)c1 ?
E coli growth-2: 0.72

Results for COc1ccc2[nH]c3c(c2c1)CCCC3=NN ?
E coli growth-2: 0.63

What do the screens show for `Cc1cc(C(=O)NN=Cc2cccnc2)c(C)o1`?
E coli growth-2: 0.7

How did Cc1cc(C)n(N=Cc2cc([N+](=O)[O-])ccc2O)c(=O)c1 do in these assays?
E coli growth-2: 0.63

What do the screens show for `Oc1c(Br)cc(Br)cc1/C=N/NC(=S)N[C@H]1CC2C=CC1C2` (stereo not given in full)?
phage Ecoli inh: 9; E coli growth-1: 10*; Tat export inh: -9; AddAB inh: 12

How did O=C(NCc1ccco1)c1ccc(Cn2cc([N+](=O)[O-])cn2)o1 do in these assays?
phage Ecoli inh: 4; E coli growth-1: -1; Tat export inh: -11; E coli growth-2: 0.69; AddAB inh: 0

How did O=Nc1c(O)c2ccccc2c2ccccc12 do in these assays?
phage Ecoli inh: 11*; E coli growth-1: 6; Tat export inh: -9; E coli growth-2: 0.53; AddAB inh: 10
